Bioassay records (PubChem BioAssay)
MARV entry inh: blocks Marburg virus binding to or entry into cells; Marburg virus pseudotyped entry inhibition, cell reporter; Potency, µM (top dose mostly 37.8 µM), without a hit: at the top dose activity change, negative = inhibition, most hits filed as inhibitors; 300,000 tested, 1.8% active; AID 540276; calls by dose curve; tested in HEK293 cells; further: potency means the concentration at half of the fitted maximal effect
HCV inhibitor: inhibitors of hepatitis C virus infection; Huh7.5.1 HCVcc-Cre infection, luciferase reporter, 44 h; 340,000 tested, 3.4% active; AID 651820; Potency, µM (titrated, usually from 41.8 µM), without a hit: top-dose activity change, negative = inhibition, actives largely listed as inhibitors; active means well fitted inhibition curve with a large enough effect; inconclusive means small, poorly fitted or top-dose-only effect, or another doubt; inactive means no such curve, though single readings can be large or run the other way; further: potency means the concentration at half of the fitted maximal effect
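Antiviral activity was scored by luciferase reporter output from cells infected with HCVcc-Cre (~0.5 moi) in presence of compound, 44 h infection period, cells seeded 1,000/well 4 h prior.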
Vaccinia Venus: inhibitors of vaccinia virus (Venus reporter); Vaccinia virus Venus reporter expression, fluorescence; Potency, µM (highest dose often 36.5 µM), without a hit: at the highest dose activity change, negative = inhibition, usual class: inhibitors; 330,000 tested, 0.46% active; calls by dose curve; tested in A549 cells; further: potency means the concentration at half of the fitted maximal effect; nearly all actives have a fitted effect of over 30% in size
HCMV antiviral: inhibitors of human cytomegalovirus. HFF cells, HCMV-luciferase reporter, 72 h; active compounds read low. activity change, negative = inhibition, % at 57.5 µM. 410,000 tested, 4.5% active. AID 1259415; in the data active means activity change below about -60%; inconclusive means no clear call, values can overlap the other calls; inactive means above about -39%
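Human foreskin fibroblasts infected with luciferase-reporter HCMV at MOI 1 PFU/cell, compounds at two doses. Luciferase measured 72 h post infection; normalized to buffer-only basal and Salinomycin (10uM) controls.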
Lassa entry inh: Lassa virus entry inhibition | Lassa virus pseudotype entry inhibition, cell reporter | Potency, µM (highest dose often 37.9 µM), inactives show at the top dose activity change, negative = inhibition, actives largely listed as inhibitors | 300,000 tested, 1.2% active | AID 540256; calls by dose curve; tested in HEK293 cells; further: potency means the concentration at half of the fitted maximal effect; nearly all actives have a fitted effect of over 50% in size
Vaccinia mCherry: vaccinia inhibition (mCherry reporter); Vaccinia virus mCherry reporter infection, fluorescence; Potency, µM (series often up to 36.5 µM), for inactives: at the highest dose activity change, negative = inhibition, actives largely listed as inhibitors; 310,000 tested, 0.63% active; calls by dose curve; tested in A549 cells; further: potency means the concentration at half of the fitted maximal effect; nearly all actives have a fitted effect of over 35% in size
* = called active by the depositor; i = inactive; ? = inconclusive; . = not tested or not shown; ! = not confirmed by another sample; [ ] = remark or other dose. In the library only some 7.8% were active in any assay of this set; here they are far more common. On the % scale 0 is the no-effect control and ±100 the full control effect.

SMILES | MARV entry inh | HCV inhibitor | Vaccinia Venus | HCMV antiviral | Lassa entry inh | Vaccinia mCherry
O=C1CCN(CCc2ccccc2)CCN1[C@H](CO)Cc1ccccc1 | . | 2.24µM* | -8.5% | -9.9 | . | i
O=C(c1ccccc1)c1nn(-c2ccc(Cl)cc2)c(=O)cc1C(F)(F)F | 8.91µM* | 6.31µM* | -15.7% | -104.5* | 11.2µM* | ?
COc1ccccc1-c1cc(C(=O)N/N=C/c2ccc(C)s2)c2ccccc2n1 | 8.91µM* | ? | -8.6% | -23.4 | 7.08µM* | ?
COc1ccc(NC(=S)NC(NC(=O)/C=C/c2ccccc2)C(Cl)(Cl)Cl)cc1 (centres undefined) | -15.0% | -17.1% | ? | 46.0 | -26.0% | ?
O=C(Nc1ccc(N2CCOCC2)cc1)c1cn2ccccc2n1 | ? | -5.1% | 0.7% | 14.8 | 7.94µM* | -19.8%[1.46 µM]
COc1cc(OC)cc(C(=O)Nc2nc3ccc(S(C)(=O)=O)cc3s2)c1 | ? | -20.7% | -13.8% | 36.8 | -15.3%[46.1 µM] | -14.4%
CCCN(CCC)S(=O)(=O)c1ccc(C(=O)NCc2ccco2)cc1 | 2.3% | 15.0% | -0.6% | -28.5 | 0.794µM* | -9.1%
Cc1nc(SCC(=O)NC(C)(C#N)C2CC2)c2c(-c3cccs3)csc2n1 (centres undefined) | ? | 10µM* | -20.2% | -29.1 | ? | i
Cc1ccc(CNC(=O)COCc2cc(-c3cccs3)on2)cc1 | . | . | -11.0% | 3.6 | ? | -14.6%
CCOC(=O)C1(CCOc2ccccc2)CCN(Cc2ccc(NC(C)=O)cc2)CC1 | -21.8%[46.1 µM] | -23.8% | -9.4% | 30.3 | 6.5% | -10.5%
COc1cc(-c2cc(NC(C)=O)c3ncc(-c4cc(OC)c(OC)c(OC)c4)n3c2)cc(OC)c1OC | . | . | ? | -36.9 | . | ?
Cc1cccc(CNC(=O)c2c3n(c(C)cc2=O)-c2ccccc2SC(c2sccc2C)C3)n1 (centres undefined) | . | . | 11.6% | . | . | -1.8%
S=C(Nc1ccccc1)Nc1nc2ccccc2n1CCOc1ccccc1 | ? | 6.31µM* | . | 6.6 | -9.6% | .
Cc1cccc(C)c1NC(=O)COC(=O)C1Cc2ccccc2CN1C(=O)c1ccccc1 (centres undefined) | 15.2% | -0.5% | -5.3% | 21.2 | -16.9% | -16.8%
Cc1ccc(-c2noc(CCC(=O)Nc3ccccc3C)n2)cc1 | -7.9% | ? | . | -5.6 | 9.0% | .
O=c1c(F)cn([C@H]2CCCO2)c(=O)n1Cc1ccccc1Cl | 1.6% | . | . | . | . | .
Cc1ccc(CN2CCCn3nc(C(=O)NCCc4ccccc4Cl)cc3C2=O)cc1 | . | . | -15.6% | 14.2 | ? | -15.8%
Cc1[nH]n(-c2ccccc2)c(=O)c1C(=O)c1cccc(F)c1 | 10.3µM* | ? | . | -36.1 | ? | .
CCOc1ccc(OCC)c(NC(=O)CSc2nc3c(c(=O)n(C)c(=O)n3C)n2C)c1 | -1.3% | . | . | . | . | .
CCN(C(=O)/C=C/c1ccc2c(c1)OCO2)c1ccccc1 | 23.2% | -6.2% | -21.5% | -70.6* | 0.1% | i
C#CCOCCOCCOCCNc1nc(N2CCN(C(=O)CCCCCCCCCCNC(=O)[C@@H](CCC(=O)O)n3cc(CCCCCN)nn3)CC2)nc(N2CCN(C(=O)CCCCCCCCCCNC(=O)[C@H]([C@@H](C)CC)n3cc(CCCCCN)nn3)CC2)n1 | . | ? | ? | . | . | i
COc1cc(/C=C(\C#N)c2nc3ccccc3[nH]2)ccc1OCc1cccc(C(F)(F)F)c1 | ? | . | ? | -87.0* | ? | -29.0%
CN1CCN(C(CNC(=O)C(=O)Nc2ccc(F)cc2F)c2ccc3c(c2)OCO3)CC1 (centres undefined) | . | . | -10.8% | -18.6 | -7.5%[46.1 µM] | -5.2%
CCOC(=O)Cc1ccc(NC(=O)c2cccc([N+](=O)[O-])c2)cc1 | . | -8.0% | -6.9% | -60.3* | . | -2.7%
CCN(CC)S(=O)(=O)c1cccc(-c2nnc(SCCOc3ccc(Cl)cc3)o2)c1 | ? | ? | -28.3% | -19.2 | ? | -17.8%
SMILES | MARV entry inh | HCV inhibitor | Vaccinia Venus | HCMV antiviral | Lassa entry inh | Vaccinia mCherry
COc1ccccc1C1NC(=O)NC(C)=C1C(=O)Nc1cccc(C)c1C (centres undefined) | . | 13.4% | -3.2% | -1.7 | . | -11.6%
O=C(Nc1ccc(Oc2nnc(-c3ccccc3)c3ccccc23)cc1)c1ccccc1 | ? | -7.6% | -8.1% | -60.0* | 2.8% | -6.5%
NC(=NCCCCCCN=C(N)/N=C(\N)Nc1ccc(Cl)cc1)/N=C(\N)Nc1ccc(Cl)cc1 | . | ? | 10µM*! | -94.6*! | . | ?
Cc1ccc(-n2c(=O)c3oc4ccccc4c3n(CC(=O)Nc3ccccc3)c2=O)cc1C | . | . | -10.6% | -66.5* | ? | i
CCCCCc1ccc(-c2cn(CCc3c[nH]c4ccccc34)nn2)cc1 | . | ? | ? | -60.8* | . | -11.4%
Cc1ccc(C)c(Cn2c3ccccc3c3cnn(CC(=O)NCCCN4CCCCC4)c(=O)c32)c1 | . | ? | . | -79.2* | . | .
COc1ccc(N2CCN(C(c3ccccc3OC)c3nnnn3C3CCCC3)CC2)cc1 (centres undefined) | ? | ? | -18.5% | -16.7 | ? | .
Fc1ccccc1NC(=S)NNc1ncc(C(F)(F)F)cc1Cl | 7.94µM* | ? | ? | -39.2 | ? | ?
CCOCCCNC(=O)c1ccc(-n2c(-c3ccccc3)cc3c2CCCC3)cc1 | . | . | -20.2% | -66.0* | ? | -10.9%
c1ccc(Sc2nc(N3CCCCC3)nc(N3CCCCC3)n2)nc1 | -24.8% | 10µM* | . | -6.4 | -4.0% | .
CCN(CC)S(=O)(=O)c1cccc(-c2nnc(SCCOc3ccccc3)o2)c1 | ? | ? | -20.5% | -67.9* | 10µM* | -16.1%
Cc1ccc(S(=O)(=O)N(C)c2ccc(C(=O)Nc3ccc(C)cn3)cc2)cc1 | ? | 5.01µM* | -7.9% | -37.0 | ? | -9.8%
CC(C)c1ccc(OCC(=O)NC2CC(C)(C)NC(C)(C)C2)c(Br)c1 | . | 11.2µM* | . | -40.0 | . | .
CC(C)(C)c1cc(C(=O)N/N=C/c2ccccc2O)n(-c2ccccc2)n1 | ? | -6.0% | ? | -97.4* | ? | ?
CCCc1ccc(OCc2nc(-c3ccc(NC(=O)c4ccco4)cc3)no2)cc1 | ? | -11.6% | ? | ? | 10µM* | ?
Cc1ccc(C)c(NC(=S)N2CCN(S(=O)(=O)c3ccccc3)CC2)c1 | -10.1% | 12.5% | -21.4% | -71.4* | 3.9% | -27.2%
FC(F)(F)c1cnc(NNC(=S)Nc2cccnc2)c(Cl)c1 | . | ? | ? | ? | . | 10µM*
CC(C)c1ccc(N2C(=O)CSC23C(=O)N(Cc2cccc(F)c2)c2ccccc23)cc1 (centres undefined) | . | . | -28.8% | ? | -2.3%[46.1 µM] | ?
O=C(O)c1ccc(/C=N/NC(=O)C2CC2(c2ccccc2)c2ccccc2)cc1 (centres undefined) | . | . | . | -13.1 | . | .
O=C(CSc1nc(-c2ccccc2)cs1)N1CCN(C(=O)c2ccco2)CC1 | 19.6% | -19.2% | . | -103.1* | 3.3% | .
Cc1ccccc1NC(=O)COC(=O)c1ccc(S(C)(=O)=O)c([N+](=O)[O-])c1 | 9.2µM* | ? | -26.4% | -93.5* | 20.6µM* | -0.5%
Cc1cccc(Oc2ccc(NC(=O)c3ccccc3C(=O)O)cc2)c1C | -0.3%[46.1 µM] | -1.1% | -15.6% | -25.9 | 5.0% | ?
O=C1[C@H]2[C@H]3[C@H](O)[C@H](O)C/C(=N\OC[C@@H](O)COCc4ccco4)[C@H]3CC[C@H]2C(=O)N1C1CCCCC1 | -22.0%[14.2 µM] | . | . | . | . | .
COc1cccc(-c2nc(C(N)=O)c3c(n2)n(-c2ccc4c(c2)OCO4)c(=O)n3C)c1OC | . | . | 1.4% | 11.1 | ? | 3.9%
